About 11,000 (3.1%) of roughly 360,000 compounds were called active. A call without a number means that no potency is given here. Not shown: some 4% with an inconclusive outcome. The sample holds actives, similar compounds and a random draw of the others, so the mix is not that of the screen. The call rests on the fitted dose curve; in most records, active means well fitted inhibition curve with a large enough effect; inconclusive means small, poorly fitted or top-dose-only effect; inactive means no such curve, though single readings can be large or run the other way.
Target: Schistosoma mansoni thioredoxin glutathione reductase (TGR) (UniProt Q962Y6)
Assay: qHTS Assay for the Inhibitors of Schistosoma Mansoni Peroxiredoxins; further: nearly all actives have a fitted effect of over 60% in size
Conditions: purified TGR, DTNB reduction, TNB absorbance 405 nm; series mostly up to 114 µM
Excerpt: Schistosomiasis is a major neglected tropical disease that currently affects over 200 million. It is caused by different species of flatworms, such as Schistosoma mansoni. Over the last century, drugs to treat the disease have evolved from potassium antimonyl tartrate, artemisinin, oxamniquine, to praziquantel, with praziquantel remaining the universally-used single drug of choice over the past three decades. However, transmission rates have changed little with praziquantel, and there is evidence for the development of drug resistant parasites. Because there is currently no suitable alternative therapy available, there is an urgent need to identify new targets and drugs for schistosomiasis treatment. Thioredoxin glutathione reductase (TGR), one uniquely positioned S. mansoni enzyme, has been identified as a major component of the worms' distinct and compressed antioxidant "firewall". TGR is a multifunctional enzyme that catalyzes the interconversion between reduced and oxidized forms of both glutathione (GSH) and thioredoxins, thus making it an attractive new antiparasitic target. Recently, a quantitative high-throughput screen of the NIH Molecular Libraries Small Molecule Repository (MLSMR, ~71K at the time of the screen in 2007) was performed using an assay that targeted both TGR and peroxiredoxin2 (Prx2, an H2O2-reducing enzymatic component of the S. mansoni redox "firewall") by following the decrease of NADPH fluorescence. […] Additional mechanistic link between exogenous NO donation and parasitic injury for the oxadiazole-2-oxide class of compounds was also expanded and better defined. Although the screen addressed both TGR and Prx2, the assay required post-screen target deconvolution for further characterization of the actives. In addition, the fluorescence assay was also subject to fluorescence interference from compound library members. We have developed a 1536-well-based kinetic HTS assay to address TGR alone. The assay followed the reduction of 5, 5'-dithiobis (2-nitrobenzoic acid) (DTNB) (Ellman's reagent) by NADPH and measured the increase in absorbance at 412 nm of the reaction product, TNB. […] This assay format can be used to screen the current MLSMR collection (with >300K compounds available) to find novel TGR inhibitors. Furoxan is a good choice to serve as a positive control in the primary HTS assay.
Three microliters of reagents (100 uM NADPH and 20 nM TGR or 100 uM NADPH as no-enzyme control) were dispensed into 1,536-well black clear-bottomed plates. Compounds (23 nL) were transferred via Kalypsys pin tool equipped with 1536-pin array (10 nL slotted pins, V&P Scientific, San Diego, CA). The plates were then be incubated for 15 min at room temperature, and 1 uL aliquot of 500 uM NADPH were added, immediately followed by a 1 uL aliquot of 15 mM DTNB to start the reaction. The plate was transferred to a ViewLux high-throughput CCD imager (Perkin-Elmer, Wellesley, MA) where kinetic measurements of the TNB absorbance were acquired using a 405 excitation filter. Throughout the screen, reagent bottles and all liquid lines were made light-tight to minimize reagent degradation. All screening operations were performed on a fully integrated robotic system (Kalypsys, San Diego, CA) containing one RX-130 and two RX-90 anthropomorphic robotic arms (Staubli, Duncan, SC). Library plates were screened starting from the lowest and proceeding to the highest concentration, and a "double-dipping" step of the highest concentration was required to access higher concentrations of compounds. Vehicle-only plates, with DMSO being pin-transferred to the entire column 5-48 compound area, were inserted uniformly at the beginning and the end of each library in order to monitor for and record any shifts in the background, which can be affected by reagent dispensers or loss in enzyme activity overtime. […]
Potency means the concentration at half of the fitted maximal effect.

Row | Structure (SMILES) | Potency
1 | O=C1C(=O)N(CCN2CCOCC2)C(c2ccccn2)/C1=C(/O)c1ccc(Cl)cc1 (stereo not drawn) | 20 µM (active)
2 | CCCCCn1c(CCNC(=O)c2ccc(F)cc2)nc2ccccc21 | inactive
3 | CCCn1c2ccccc2c2cnn(CC(=O)NCC3CCN(Cc4ccc(C)cc4)CC3)c(=O)c21 | inactive
4 | NS(=O)(=O)c1ccc(NC(=S)NC(=O)c2cccc(Br)c2)cc1 | 15.8 µM (active)
5 | CCC(C)c1ccc(O)c(/C=N/O)c1 (stereo not drawn) | inactive
6 | CC1CC(C)CN(C(=O)CSc2ccsc2[N+](=O)[O-])C1 (stereo not drawn) | inactive
7 | COc1ccc(-c2nc3ccc(C(=O)NCc4ccc(C)cc4)cc3nc2-c2ccc(OC)cc2)cc1 | inactive
8 | COc1cccc(C2Nc3cccc4cccc(c34)N2)c1 | 20 µM (active)
9 | O=[N+]([O-])c1cc(-c2nc(-c3ccccc3)no2)ccc1NCc1ccco1 | inactive
10 | O=C(CCCCn1c(=O)[nH]c2ccccc2c1=O)NCc1ccc2c(c1)OCO2 | 2.51 µM (active)
11 | Cc1nnc(SCC(=O)NC2CCCC2)s1 | inactive
12 | Cc1ccccc1-n1nc(C)c2cc(C(=O)NC3CC3)sc21 | inactive
13 | Cc1ccc(C2=NN(C(=O)COc3ncnc4ccccc34)C(c3ccco3)C2)cc1 (stereo not drawn) | inactive
14 | CCc1ccccc1NC(=O)CSc1nnc([C@@H](NC(=O)OC(C)(C)C)C(C)CC)o1 (stereo partly drawn) | inactive
15 | Cc1cc(Cl)ccc1OCC(=O)N(Cc1ccc(N(C)C)cc1)C1CCS(=O)(=O)C1 (stereo not drawn) | inactive
16 | CCc1ccc(NC(=O)CN2CCSc3ccc(S(=O)(=O)N4CCCC4)cc32)cc1 | inactive
17 | CCOc1ccc(NC(=O)CN(Cc2ccccc2)S(=O)(=O)c2ccc(Cl)cc2)cc1 | inactive
18 | Cc1ccc(CNC(=O)CCc2c(C)nn(-c3ccc(N4CCCC4)nn3)c2C)cc1 | inactive
19 | Cc1ccc(C(=O)N2CCc3cc(CNC(=O)c4ccc(Br)cc4)ccc32)cc1 | inactive
20 | Cc1ccc(O)c(NC(=O)c2cc(-c3ccc(F)cc3)no2)c1 | inactive
21 | CCOc1ccccc1NS(=O)(=O)c1c[nH]c(C(=O)OC)c1 | inactive
22 | O=C(/C=C/c1ccccc1Cl)Nc1ccc(S(=O)(=O)Nc2ncccn2)cc1 | inactive
23 | O=C(Nc1nc2c(s1)CCCC2)c1ccccc1F | inactive
24 | Brc1ccc(CSc2ccc(-c3ccco3)nn2)cc1 | 17.8 µM (active)
25 | CC1CCC2(CC1)N=C(c1ccccc1)C(=O)N2CC(=O)Nc1ccc(F)c(Cl)c1 (stereo not drawn) | inactive
26 | COc1ccc(-c2nc(CS(=O)CC(=O)NCc3ccccn3)c(C)o2)cc1 (stereo not drawn) | 17.8 µM (active)
27 | COc1ccc(OCCCn2cccc2/C=C2/C(=N)N3OC(C)=CC3=NC2=O)cc1 | inactive
28 | CCC(=O)Nc1cccc(-c2nc3cc(C)ccc3o2)c1 | inactive
